In PMC5540273 (PLoS ONE, 2017):

Columns and labels:
Settings in all cases: concentration: 1 μM, replicates: in singlicate; n = 1
NEK4 = tested on: NEK4
NEK5 = tested on: NEK5
NEK6 = tested on: NEK6
NEK7 = tested on: NEK7
NEK9 = tested on: NEK9
NIK = tested on: T1, NIK
T1 construct: gene MAP3K14

NIM1 = tested on: T2, NIM1
T2 construct: gene MGC42105

NLK = tested on: NLK
OSR1 = tested on: T3, OSR1
T3 construct: gene OXSR1

PAK1 = tested on: PAK1
PAK2 = tested on: PAK2
PAK3 = tested on: PAK3
PAK4 = tested on: PAK4
PAK6 = tested on: PAK6
PAK7 = tested on: PAK7
PCTK1 = tested on: T4, PCTK1
T4 construct: gene CDK16

PCTK2 = tested on: T5, PCTK2
T5 construct: gene CDK17

PCTK3 = tested on: T6, PCTK3
T6 construct: gene CDK18

PDGFRA = tested on: PDGFRA
PDGFRB = tested on: PDGFRB
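Also: KINOMEscan kinase panel screen.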

| Structure (SMILES) | %Inh (NEK4) [%] | %Inh (NEK5) [%] | %Inh (NEK6) [%] | %Inh (NEK7) [%] | %Inh (NEK9) [%] | %Inh (NIK) [%] | %Inh (NIM1) [%] | %Inh (NLK) [%] | %Inh (OSR1) [%] | %Inh (PAK1) [%] | %Inh (PAK2) [%] | %Inh (PAK3) [%] | %Inh (PAK4) [%] | %Inh (PAK6) [%] | %Inh (PAK7) [%] | %Inh (PCTK1) [%] | %Inh (PCTK2) [%] | %Inh (PCTK3) [%] | %Inh (PDGFRA) [%] | %Inh (PDGFRB) [%] |
| --- | --- | --- | --- | --- | --- | --- | --- | --- | --- | --- | --- | --- | --- | --- | --- | --- | --- | --- | --- | --- |
| Cc1nc(N(C)[C@H]2CN(C(=O)CC#N)CC[C@H]2C)c2cc[nH]c2n1 | 4 | 11 | 7 | 0 | 0 | 0 | 0 | 7 | 0 | 0 | 0 | 0 | 0 | 2 | 15 | 0 | 0 | 0 | 0 | 0 |
| Cc1cccc(-c2cc(-c3c[nH]nc3-c3ccccn3)ccn2)c1 [GW679395] | 0 | 7 | 0 | 0 | 0 | 19 | 6 | 32 | 0 | 24 | 22 | 1 | 0 | 0 | 0 | 5 | 0 | 1 | 0 | 61 |
| CCc1ccc(-c2ccc3c(c2)-c2nn(C)cc2S(=O)(=O)N3C)cc1 | 0 | 0 | 0 | 0 | 0 | 0 | 0 | 0 | 0 | 0 | 11 | 0 | 0 | 9 | 0 | 0 | 0 | 0 | 0 | 0 |
| Cc1ccc(-c2ccc3c(ccc4sc5c(c43)NC[C@@H](C)N=C5N(C)C)n2)cn1 | 0 | 0 | 0 | 0 | 0 | 0 | 0 | 0 | 0 | 0 | 0 | 0 | 0 | 0 | 10 | 0 | 0 | 9 | 0 | 0 |
| CCC(=O)c1c(-c2ccccc2)c2cc(Cl)ccc2c(=O)n1Cc1ccc(C(=O)O)cc1 | 0 | 0 | 0 | 0 | 0 | 0 | 0 | 0 | 0 | 0 | 0 | 0 | 0 | 0 | 0 | 0 | 0 | 0 | 19 | 58 |
| Nc1nc(N)c2nc(-c3ccccc3)[nH]c2n1 [SKF-12778] | 8 | 10 | 5 | 9 | 6 | 0 | 0 | 2 | 22 | 0 | 0 | 0 | 13 | 0 | 5 | 5 | 0 | 0 | 0 | 14 |
| CCCC(=O)Nc1n[nH]c2ncc(-c3cccc4ccccc34)cc12 [SB-642057] | 0 | 9 | 0 | 0 | 0 | 11 | 28 | 24 | 0 | 4 | 5 | 0 | 0 | 0 | 0 | 27 | 35 | 34 | 0 | 12 |
| COc1cc2nccc(Nc3cccc(Oc4ccccc4)c3)c2cc1OC.Cl [GW284543] | 3 | 0 | 0 | 11 | 27 | 37 | 19 | 24 | 4 | 0 | 0 | 0 | 0 | 0 | 4 | 4 | 0 | 2 | 22 | 26 |
| COc1cc(Nc2ccnc3ccc(C(F)(F)F)cc23)cc(OC)c1OC [GW577382] | 5 | 13 | 2 | 3 | 13 | 0 | 85 | 73 | 14 | 0 | 0 | 31 | 4 | 0 | 7 | 0 | 0 | 7 | 0 | 36 |
| CCn1c(-c2ccoc2)nc2cnccc21 [SB-733887] | 22 | 4 | 5 | 0 | 0 | 21 | 11 | 7 | 9 | 12 | 19 | 0 | 0 | 0 | 0 | 9 | 0 | 1 | 63 | 9 |
| CCS(=O)c1ccc(-c2coc3ccc(-c4nnc(C)o4)cc23)cc1 (centres unmarked) | 0 | 0 | 0 | 0 | 0 | 0 | 11 | 0 | 0 | 0 | 0 | 33 | 0 | 20 | 0 | 0 | 0 | 2 | 0 | 0 |
| COC(=O)c1c(-c2ccccc2)c2cc(C)ccc2c(=O)n1Cc1ccccc1 | 0 | 0 | 0 | 0 | 0 | 100 | 0 | 0 | 0 | 24 | 20 | 1 | 0 | 10 | 0 | 0 | 0 | 0 | 42 | 90 |
| COC(=O)c1c(-c2ccccc2)c2cc(Br)ccc2c(=O)n1Cc1ccc(NC(=O)CCC(=O)O)cc1 | 1 | 0 | 7 | 18 | 11 | 0 | 2 | 0 | 14 | 15 | 17 | 0 | 2 | 18 | 2 | 15 | 7 | 0 | 16 | 57 |
| O=C(NCc1cccs1)c1cc(C(=O)c2c(Cl)cccc2Cl)c[nH]1 [GW823670] | 0 | 17 | 0 | 0 | 0 | 0 | 2 | 0 | 0 | 5 | 38 | 10 | 0 | 0 | 0 | 0 | 0 | 13 | 0 | 0 |
| O=C(Nc1ccc2c(c1)OCO2)NC1CCN(c2ccnc(NCc3ccc(F)cc3)n2)CC1 [GSK1379859] | 23 | 17 | 0 | 0 | 11 | 12 | 0 | 11 | 3 | 0 | 0 | 14 | 0 | 0 | 0 | 0 | 0 | 0 | 0 | 12 |
| Nc1nccc2scc(-c3ccc4c(c3)CCN4C(=O)Cc3ccccc3)c12 [GSK2576924] | 0 | 14 | 0 | 0 | 18 | 23 | 8 | 0 | 7 | 18 | 0 | 55 | 0 | 0 | 30 | 0 | 9 | 17 | 4 | 43 |

| Structure (SMILES) | %Inh (NEK4) [%] | %Inh (NEK5) [%] | %Inh (NEK6) [%] | %Inh (NEK7) [%] | %Inh (NEK9) [%] | %Inh (NIK) [%] | %Inh (NIM1) [%] | %Inh (NLK) [%] | %Inh (OSR1) [%] | %Inh (PAK1) [%] | %Inh (PAK2) [%] | %Inh (PAK3) [%] | %Inh (PAK4) [%] | %Inh (PAK6) [%] | %Inh (PAK7) [%] | %Inh (PCTK1) [%] | %Inh (PCTK2) [%] | %Inh (PCTK3) [%] | %Inh (PDGFRA) [%] | %Inh (PDGFRB) [%] |
| --- | --- | --- | --- | --- | --- | --- | --- | --- | --- | --- | --- | --- | --- | --- | --- | --- | --- | --- | --- | --- |
| Fc1cccc(CSc2nnc(-c3ccc4c(c3)CCO4)o2)c1 | 20 | 6 | 10 | 13 | 12 | 0 | 0 | 0 | 3 | 28 | 62 | 19 | 23 | 35 | 5 | 18 | 1 | 0 | 26 | 0 |
| COc1cc(OC)cc(-c2cc3cnc(N)nc3nc2NC(=O)NC(C)(C)C)c1 | 0 | 0 | 0 | 1 | 0 | 1 | 0 | 0 | 0 | 0 | 0 | 0 | 0 | 0 | 9 | 0 | 0 | 0 | 0 | 0 |
| Cn1c(=O)c(F)c(Nc2ccc(I)cc2F)c2c(=O)n(OC[C@H](O)CO)cnc21 | 0 | 4 | 30 | 0 | 0 | 0 | 0 | 0 | 0 | 0 | 7 | 1 | 8 | 20 | 0 | 0 | 11 | 5 | 0 | 11 |
| Nc1nc(-c2ccccc2F)c(-c2ccnc3ccccc23)s1 [GW560459] | 0 | 0 | 0 | 8 | 53 | 17 | 22 | 27 | 4 | 18 | 18 | 14 | 0 | 0 | 0 | 9 | 0 | 13 | 0 | 6 |
| Cc1cc(Nc2nc(-c3cccc(C)n3)nc3ccccc23)ccn1 [GW872411] | 0 | 6 | 0 | 0 | 0 | 16 | 0 | 0 | 0 | 0 | 15 | 0 | 0 | 0 | 17 | 0 | 0 | 0 | 0 | 0 |
| COc1cc(Nc2nccc(N3CCC(NC(=O)C(C)c4ccc(Cl)cc4)C3)n2)cc(OC)c1OC (centres unmarked) [GSK1379757] | 0 | 95.5 | 0 | 0 | 19 | 0 | 0 | 0 | 0 | 10 | 11 | 22 | 0 | 0 | 0 | 0 | 0 | 0 | 0 | 14 |
| Nc1n[nH]c2nnc(-c3ccccc3)c(-c3ccccc3)c12 [GW554060] | 0 | 0 | 0 | 0 | 0 | 100 | 28 | 0 | 9 | 0 | 0 | 0 | 0 | 0 | 0 | 0 | 0 | 20 | 0 | 2 |
| COc1ccc(-n2cnc3c(N)ncnc32)cc1 [SKF-97236] | 0 | 0 | 5 | 0 | 17 | 0 | 12 | 0 | 14 | 0 | 0 | 28 | 0 | 16 | 0 | 0 | 0 | 0 | 63 | 95.1 |
| Nc1ncnc2c1ncn2-c1cccc(F)c1 [SKF-97560] | 21 | 25 | 0 | 0 | 0 | 18 | 48 | 0 | 28 | 5 | 0 | 0 | 5 | 12 | 3 | 27 | 1 | 10 | 43 | 58 |
| Cc1cccc(-c2nc(Nc3ccc4c(cnn4C)c3)c3ccccc3n2)n1 [GW876731] | 0 | 49 | 12 | 2 | 5 | 11 | 16 | 25 | 0 | 6 | 33 | 0 | 17 | 14 | 0 | 0 | 0 | 11 | 9 | 1 |
| COc1cccc(-n2cnc3c(N)ncnc32)c1 [SKF-97416] | 0 | 8 | 8 | 0 | 0 | 27 | 61 | 0 | 24 | 20 | 53 | 0 | 18 | 18 | 1 | 15 | 0 | 6 | 42 | 4 |
| COc1ccc(Nc2nccc(N3CCC(NS(=O)(=O)c4ccc(NC(C)=O)cc4)C3)n2)cc1 (centres unmarked) [GSK1379729] | 3 | 33 | 11 | 3 | 5 | 17 | 11 | 13 | 20 | 6 | 0 | 7 | 0 | 0 | 0 | 0 | 0 | 6 | 23 | 15 |
| CN1C(=O)C(Nc2cc(Cl)c(O)c(Cl)c2)=C(c2ccc(Cl)cc2)C1=O [SB-404321] | 0 | 7 | 0 | 0 | 0 | 30 | 0 | 0 | 0 | 0 | 2 | 0 | 34 | 0 | 5 | 0 | 5 | 0 | 0 | 0 |
| CCC(=O)c1c(-c2ccccc2)c2cc(Cl)ccc2c(=O)n1Cc1cc(S(C)(=O)=O)n(CCC(C)(C)O)n1 | 0 | 17 | 14 | 1 | 0 | 0 | 0 | 0 | 0 | 20 | 8 | 21 | 6 | 0 | 2 | 29 | 21 | 13 | 0 | 0 |
| OCCCNc1nccc(-c2c(-c3cccc(C(F)(F)F)c3)nn3cc(C(F)(F)F)ccc23)n1 [GW630813] | 0 | 5 | 0 | 0 | 1 | 0 | 0 | 92.7 | 0 | 0 | 0 | 3 | 0 | 0 | 12 | 11 | 0 | 19 | 0 | 6 |
